Data as given in PubChem BioAssay AID588519 (ICCB-Longwood Screening Facility, Harvard Medical School, 2011).
Where “and” joins values, the source holds several entries; their conditions need not be identical. Identical values can stand only once. The whole screen tested about 150,000 compounds, of which about 1,000 (0.67%) were called active. The sample holds actives, similar compounds and a random draw of the others, so the mix is not that of the screen. Rule as the data show it: active = % elongation below about 90%; inactive = the rest, inconclusive results apart.

Target: Genome polyprotein (Poliovirus type 1 (strain Mahoney)) (UniProt P03300)
Test: inhibitors of poliovirus polymerase RNA elongation – biochemical, fluorescence polarization, total intensity, primary screen (AID 588519); as to z-score: compound at 16.7 µg/mL
Details: stronger effect = lower value; for % elongation: compound at 16.7 µg/mL; for z-score: measured here: FP z-score
[1] = measured here: total intensity read-out

Chain of Genome polyprotein (Poliovirus type 1 (strain Mahoney)) (P03300 1749-2209 limits assumed): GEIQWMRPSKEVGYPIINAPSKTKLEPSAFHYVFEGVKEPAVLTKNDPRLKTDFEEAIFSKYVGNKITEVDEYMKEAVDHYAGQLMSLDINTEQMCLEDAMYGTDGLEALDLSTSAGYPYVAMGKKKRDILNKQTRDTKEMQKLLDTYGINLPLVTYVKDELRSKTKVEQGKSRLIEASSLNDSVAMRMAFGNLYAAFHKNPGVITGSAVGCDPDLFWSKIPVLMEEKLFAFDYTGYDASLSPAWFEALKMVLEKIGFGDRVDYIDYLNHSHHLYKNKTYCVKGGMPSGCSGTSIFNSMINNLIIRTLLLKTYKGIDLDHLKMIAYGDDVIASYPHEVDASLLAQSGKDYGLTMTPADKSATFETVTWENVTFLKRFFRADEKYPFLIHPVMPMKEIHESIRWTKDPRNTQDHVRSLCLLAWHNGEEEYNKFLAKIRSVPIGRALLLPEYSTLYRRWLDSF

SMILES | % elongation | z-score | % elongation [1]
CCOc1ccccc1N(CC)C(=O)Nc1cn(C)c(=O)c2ccccc12 | 103% (inactive) | -0.7 | 104%
O=C(Nc1ccccc1)C(=S)Nc1ccccc1 | 87% (active) | -1.9 | 88%
COC(=O)CC(N)c1ccc(Cl)cc1 (configuration not stated) | 103% (inactive) | 0.2 | 106%
Cc1ccc2nc(CSc3nnc(-c4ccccc4)o3)cc(=O)n2c1 | 99% (inactive) | -0.7 | 92%
O=C(O)CSc1nnc(-c2ccccc2)n1-c1ccccc1 | 101% (inactive) | -0.2 | 102%
CS(=O)(=O)C1=NSC2=NC(=O)/C(=C\c3ccco3)C(=N)N21 | 66% (active) | -10.9 | 23%
Cc1c(NC(=O)Cc2ccc(S(=O)(=O)N3CCCCC3)cc2)c(=O)n(-c2ccccc2)n1C | 102% (inactive) | -0.1 | 108%
CCN(C(=O)CN1CCCCC1)c1nc2ccc(C)cc2s1 | 102% (inactive) | -0.3 | 103%
Cc1ccc(-n2c(=O)c3cccnc3n2CC(=O)Nc2ccccc2C(F)(F)F)cc1C | 110% (inactive) | 0.2 | 105%
O=C(O)/C(=C/C(=O)c1ccccc1)Nc1ccc(OC(F)(F)F)cc1 | 103% (inactive) | 0 | 111%
CCn1c(SCc2cc(=O)oc3cc(NC(C)=O)ccc23)nnc1-c1ccccc1 | 100% (inactive) | -0.5 | 111%
O=C1Cc2ccccc2C(=O)N1Cc1ccccn1 | 85% (active) | -1.9 | 83%
CCN1CCN(C2=Nc3c(Cl)cc(Cl)c4cccc2c34)CC1 | 45% (inactive) | -6.5 | 247%
O=c1[nH]c(CN2CCCC2c2ccc3c(c2)OCCO3)nc2cc(Cl)ccc12 (configuration not stated) | 102% (inactive) | 0 | 104%
O=C(Nc1ccc(Cl)cc1Cl)C1CC(=O)N(C2CCCCC2)C1 (configuration not stated) | 105% (inactive) | 0.2 | 102%
CCn1c(C(C)C)n[nH]c1=S | 103% (inactive) | 0.6 | 102%
CCCCN(C)C(=O)C1CCN(c2nn3cc(-c4ccc(OC)cc4)nc3s2)CC1 | 104% (inactive) | 0.4 | 105%
CN(C)/C=C1/C(=O)Nc2ccccc21 | 98% (inactive) | -0.1 | 103%
O=C1Nc2ccccc2C1=Nc1cccc(C(F)(F)F)c1 | 88% (active) | -1.2 | 90%
Cc1ccc(N2C(=O)NC(=O)/C(=C\c3ccco3)C2=O)c(C)c1 | 99% (inactive) | -0.2 | 97%
CCN(Cc1ccccc1)C(=O)c1cccc(N2C(=O)CCC2=O)c1 | 101% (inactive) | -0.5 | 103%
N#Cc1c(/N=C/c2c(O)[nH]c(=O)[nH]c2=O)sc2c1CCC2 | 110% (inactive) | 1.2 | 130%
O=c1c(C=Nc2cc(Cl)ccc2O)c(O)n(C2CCCCC2)c(=O)n1C1CCCCC1 | 100% (inactive) | 0 | 100%
CC(NC(=O)C1CCCN1C(=O)c1cccs1)c1ccc(-n2ccnc2)cc1 (configuration not stated) | 100% (inactive) | -0.2 | 104%
COc1ccc(C(C#N)OC(C)=O)c(OCc2ccccc2)c1OC (configuration not stated) | 105% (inactive) | 0.2 | 102%
CCOC(=O)c1c(NC(=O)Cc2coc3ccc(CC)cc23)sc2c1CCC2 | -3% (active) | -8.5 | 25%
COC(=O)C(Cc1ccccc1)NC(=O)c1n[nH]c(=O)c2ccccc12 (configuration not stated) | 101% (inactive) | -0.2 | 100%

SMILES | % elongation | z-score | % elongation [1]
Cc1ccc(NC(=O)C2C3C=CC4(O3)C2C(=O)N(CCCN2CCOCC2)C4C(=O)NC2CCCC(C)C2C)cc1Cl (configuration not stated) | 101% (inactive) | 0.1 | 103%
O=c1c(Cl)c(NC2CC2)cnn1-c1ccccc1 | 102% (inactive) | 0.2 | 103%
CCSc1nsc(SCC)c1C(=O)O | 88% (active) | -1.5 | 96%
CNC(=O)c1sc(NCc2ccccc2OC)nc1C | 80% (active) | -3.1 | 89%
Cc1ccc(Cn2c(CNC(=O)c3ccccc3)nc3ccccc32)cc1 | 100% (inactive) | -0.3 | 104%
COc1ccc(S(=O)(=O)NCCSc2nnnn2-c2ccccc2)cc1 | 75% (active) | -7.9 | 73%
O=C(CSc1nnnn1-c1ccccc1)NCCC12CC3CC(CC(C3)C1)C2 | 102% (inactive) | -0.1 | 107%
O=C(CSc1ccc(Br)cc1)c1ccco1 | 97% (inactive) | -0.9 | 89%
O=C(CCc1ccccc1)NCC1COC2(CCCCC2)O1 (configuration not stated) | 106% (inactive) | 0.3 | 112%
CSc1nc(=O)n(Cc2ccccn2)c2c1CCC2 | 101% (inactive) | 0.1 | 104%
O=C(CSc1nnc(-c2ccncc2)n1-c1ccccc1)Nc1ccccc1 | 100% (inactive) | -0.8 | 96%
Cc1nc2ccccc2nc1OCC(=O)N(C1CCCCC1)C1CCCCC1 | 99% (inactive) | -0.3 | 97%
C=CCSc1nnc(NC(=O)CCNS(=O)(=O)c2ccccc2)s1 | 103% (inactive) | 0.2 | 107%
CCSc1nnc(NC(=O)c2ccc(C)c(S(=O)(=O)N(CC)CC)c2)s1 | 100% (inactive) | -0.5 | 98%
CCc1nc(NCc2ccccc2)c(C#N)c2c1COC(C)(C)C2 | 107% (inactive) | 0.4 | 112%
Cc1cc(C)c(C(N)=O)c(SCC(=O)Nc2c(C)n(C)n(-c3ccccc3)c2=O)n1 | 103% (inactive) | 0.1 | 97%
CCOC(=O)c1sc(NC(=O)/C=C/c2ccc(C(C)C)cc2)c(C(=O)OCC)c1C | 105% (inactive) | 0.3 | 109%
CCOC(=O)C(C(=O)c1ccccc1)C1(O)C(=O)c2ccccc2C1=O (configuration not stated) | 46% (active) | -6.9 | 56%
COc1ccc(O)c(C(=O)c2cnn3c(N)nnc3c2)c1 | 84% (active) | -2.3 | 84%
CN(C)c1ccc(/C=C(\C#N)NC(=O)c2ccccc2)cc1 | 103% (inactive) | 0 | 108%
Cc1[nH]nc2c1C1C(C2)C1(C)C (configuration not stated) | 76% (active) | -7.4 | 105%
CCOC(=O)C(N)Cc1c[nH]c2ccccc12 (configuration not stated) | 100% (inactive) | -0.3 | 101%
O=C(O)c1ccc2nc[nH]c2c1 | 100% (inactive) | -0.4 | 108%
CCOCCCNC(=O)c1c(NC(=O)Cc2coc3c(C)c(C)ccc23)sc2c1CCC2 | 116% (inactive) | 0.1 | 117%
CC(C)c1ccc(C2CC(=O)N3CN(C4CCCCC4)CSC3=C2C#N)cc1 (configuration not stated) | 81% (active) | -3.5 | 82%
CC[N+](CC)=c1scc(-c2ccc(Cl)cc2)s1 | 102% (inactive) | -0.2 | 110%
CCC(=O)Nc1ccc(C(=O)n2nnc3ccccc32)cc1 | 104% (inactive) | 1 | 102%

SMILES | % elongation | z-score | % elongation [1]
O=C(Nc1cccnc1)C(=O)c1c(O)[nH]c2ccccc12 | 101% (inactive) | -0.1 | 105%
O=C(NC1CCCCC1)c1ccc(-n2ccc3ccccc32)s1 | 100% (inactive) | -0.2 | 101%
CCCCCC(=O)Nc1cc(-c2nc3cc(C)cc(C)c3o2)ccc1C | 103% (inactive) | 0.3 | 102%
COc1ccc(CN2CNc3c(c(C)nn3-c3ccccc3)C2)cc1 | 100% (inactive) | -1 | 106%
Clc1ccc(/C=N\N2CCN(c3ccccc3)CC2)cc1 | 108% (inactive) | 1.3 | 100%
CN(Cc1ccccc1)C(=O)Cn1cnc(S(=O)(=O)N2CCCC2)c1 | 103% (inactive) | 1 | 101%
O=S(=O)(NC1CCCCC1N1CCCCC1)c1ccc(Cl)cc1 (configuration not stated) | 104% (inactive) | 0.2 | 96%
O=C(COC(=O)c1cc(=O)[nH]c2ccccc12)NCc1ccco1 | 107% (inactive) | 0.6 | 101%
CCSc1nnc(NC(=O)/C=C/c2ccc3c(c2)OCCO3)s1 | 85% (active) | -3.6 | 91%
O=C(CSC(=S)N1CCCC1)Nc1ccccc1OC(F)F | 105% (inactive) | 0.5 | 104%
S=C(c1ccc(-c2ccc(Cl)cc2)o1)N1CCN(c2ccccc2)CC1 | 63% (active) | -4.2 | 70%
O=S(=O)(c1cc(S(=O)(=O)C(F)(F)F)c(Cl)c(S(=O)(=O)C(F)(F)F)c1)C(F)(F)F | 98% (inactive) | -0.2 | 95%
COC(=O)Cc1cnc(NC(=O)CSc2nc(C(C)C)cc(=O)[nH]2)s1 | 102% (inactive) | 0.3 | 100%
CNC(=O)C1Cc2cc(S(=O)(=O)N3CCCC3)ccc2N1C(C)=O (configuration not stated) | 99% (inactive) | -1.3 | 103%
Cn1cccc1C(=O)Nc1nccs1 | 111% (inactive) | 0.9 | 116%
O=C(C1CCN(S(=O)(=O)c2ccc3[nH]c4c(c3c2)CCCCC4)CC1)N1CCCC1 | 100% (inactive) | -1 | 97%
CCOCCCNC(=O)c1c(NC(=O)Cc2coc3ccc(C)cc23)sc2c1CCC2 | 116% (inactive) | 0.1 | 114%
Cc1[nH]c(=O)[nH]c(=O)c1N | 100% (inactive) | -0.5 | 100%
O=C(Oc1ccc(Br)cc1)c1ccco1 | 101% (inactive) | -0.3 | 105%
CC(C)(C)NC(=O)C1N(C2CC2)C(=O)C2C(C(=O)NCc3ccccc3)C3C=CC21O3 (configuration not stated) | 103% (inactive) | 0.3 | 104%
Cn1c(=O)c(=O)n(C)c2cc(NC(=O)c3ccccc3Br)ccc21 | 109% (inactive) | 1.1 | 113%
CC[N+](C)(CC)CCC[n+]1c(-c2ccccc2)c2cc(N)ccc2c2ccc(N)cc21 | -41% (active) and -58% (active) and 65% (active) | -17 and -9.9 and -6.6 | -18% and -15% and 39%
CCn1c(=O)c(=O)n(CC)c2cc(N3CCCCC3)c(NC(=O)c3ccc(Cl)cc3)cc21 | 90% (active) | -4.3 | 85%
CCC(=O)c1ccc(OCC(=O)NC2CCCCC2C)cc1 (configuration not stated) | 101% (inactive) | -0.4 | 93%
O=C(NN=c1c(=O)c2ccccc2c1=O)c1ccncc1 | 58% (active) | -12.6 | 54%
